This is a sample that favours compounds with a hit; in the whole collection about 4.2% have one here.
V-ATPase pHluor: yeast V-ATPase proton transport regulation by pHLuorin; response, % at 10 µM; 0.37% of 350,000 active; S. cerevisiae, pHLuorin cytosolic pH fluorescence; in the data active = response mostly above about 7.3%, no sharp cut-off; inactive = mostly below about 5.4%; note: actives read high
NALP1 yeast inh: blocks the NALP1 inflammasome reconstituted in yeast; S. cerevisiae NALP1/ASC/caspase-1 growth, X-gal OD620, 72 h; inhibition, % at 10 µM; 0.61% of 280,000 active; in the data active = inhibition mostly above about 24%, no sharp cut-off; inactive = mostly below about 32%
tim23-1 inh: tim23-1 yeast growth inhibition; S. cerevisiae tim23-1 growth, BacTiter-Glo luminescence, 24 h; inhibition, % at 20 µM; 1.3% of 330,000 active; AID 463212;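 active = growth inhibition of the mutant yeast at or above 50%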;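 note: temperature-sensitive mutant grown at 25 °C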
NALP3 yeast inh: NALP3 inhibition in yeast; 0.39% of 330,000 active; inhibition, % at 10 µM; Yeast reconstituted NLRP3/ASC/caspase-1, beta-gal luminescence, 24 h;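 active = inhibition of 50% or more; inactive = inhibition below 50%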
tim10-1 inh: inhibits growth of tim10-1 mutant yeast | AID 463190 | S. cerevisiae tim10-1 ts strain growth, BacTiter-Glo, 24 h | inhibition, % at 20 µM | 2.2% of 330,000 active;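 active = inhibition of at least 40%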;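 note: mutant grown at 25 °C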
TIM10 inh: growth inhibitors of TIM10 yeast strain. S. cerevisiae TIM10 strain growth, BacTiter-Glo luminescence, 24 h. inhibition, % at 10 µM. 1.4% of 330,000 active. AID 463195;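 active = inhibition of 40% or more at the single tested concentration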;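 note: wild-type TIM10 isogenic control strain grown at permissive 25 °C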
tim10-1 confirm: confirmation of tim10-1 mutant yeast growth inhibitors; S. cerevisiae tim10-1 ts strain growth, BacTiter-Glo, 24 h; inhibition, % at 20 µM; shares compounds with tim10-1 inh; 56% of 7,400 active;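 active = inhibition of yeast growth at or above a set limit in either of two repeat tests at 20 µM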;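 note: tim10-1 mutant grown at permissive 25 °C to find synthetic lethal compounds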
tim10 confirm: confirmation of TIM10 yeast growth inhibitors | 63% of 4,600 active | S. cerevisiae tim10 strain growth, BacTiter-Glo luminescence, 24 h | shares compounds with TIM10 inh | AID 463215 | inhibition, % at 10 µM;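 active = inhibition of yeast growth at or above a set limit in either of two replicates at 10 µM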; note: this counterscreen used the strain with wild-type TIM10
tim23-1 confirm: confirmation of tim23-1 mutant yeast growth inhibitors. shares compounds with tim23-1 inh. S. cerevisiae tim23-1 growth, BacTiter-Glo luminescence, 24 h. inhibition, % at 20 µM. 83% of 4,400 active. AID 463218;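 active = inhibition above about 39% in either of two replicate wells at 20 µM, limit read from the data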;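 note: temperature-sensitive tim23-1 mutant grown at 25 °C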
A number is an active result; . = inactive; / = not tested or not shown.

SMILES | V-ATPase pHluor | NALP1 yeast inh | tim23-1 inh | NALP3 yeast inh | tim10-1 inh | TIM10 inh | tim10-1 confirm | tim10 confirm | tim23-1 confirm
N/C(=N\OC(=O)CCC1CCCCC1)c1ccc([N+](=O)[O-])cc1 | . | . | 66.8 | . | 83.0 | 59.6 | 79.0 | 51.0 | 70.3
O=C(NC(=S)Nc1ccccc1N1CCCC1)c1ccccc1Br | . | . | 61 | . | 41 | . | . | / | 43
COc1ccc(CCN2C(=O)CC(N3CCN(S(=O)(=O)c4ccccc4)CC3)C2=O)cc1 (configuration not stated) | . | . | . | . | . | . | / | / | /
O=C(Nc1ccccc1C(=O)N/N=C/c1ccco1)c1ccc(F)cc1 | . | . | 59.8 | . | 41.6 | . | 52.5 | / | 58.6
COc1cc(C=NNC(=O)c2ccc(NS(=O)(=O)c3cccs3)cc2)cc(Br)c1O | . | / | . | . | . | . | / | / | /
N/C(=N\OC(=O)CCC1CCCC1)c1ccc(Br)cc1 | . | . | 66.0 | . | 67.6 | 83.1 | 50.3 | 72.1 | 61.0
CCOCCC(=O)Nc1ncc(S(=O)(=O)c2ccc([N+](=O)[O-])cc2)s1 | . | / | / | / | / | / | / | / | /
COc1ccc2c(c1)CCN=C2Cc1ccc(OC)c(OC)c1 | . | . | . | . | . | . | / | / | /
CCCN(CCC)C1CC(=O)N(Cc2ccccc2)C1=O (configuration not stated) | . | . | . | . | 53 | 42 | 47 | 39 | /
Cc1cc2c(cc1C)C(=O)C(=O)N2 | . | / | / | / | / | / | / | / | /
CC1Sc2ccc(S(=O)(=O)NCCc3ccc(S(N)(=O)=O)cc3)cc2NC1=O (configuration not stated) | . | . | . | . | . | . | / | / | /
CCN1C(=O)N(C)[C@@H](c2ccccc2)C(C(C)=O)=C1C | . | / | . | . | . | . | / | / | /
CCOC(=O)c1ccccc1NC(=O)CSc1nnnn1C1CCCCC1 | . | . | 53 | . | 43 | . | . | / | .
CC(C)(C)c1ccc(C(=O)O/N=C(\N)c2ccccc2)cc1 | . | . | 83.5 | . | 57.2 | 82.5 | 45.0 | 91.8 | 78.5
CCOC(=O)C1=C(COC(=O)CNC(=O)c2ccc(C(C)(C)C)cc2)NC(=O)NC1C (configuration not stated) | . | / | . | . | . | . | / | / | /
O=C(CC1Nc2ccccc2NC1=O)Nc1cc(Cl)cc(Cl)c1 (configuration not stated) | . | . | 64 | . | 79 | 41 | . | . | .
CN(C)c1ccc(C(=O)/C=C/c2ccc(Br)cc2)cc1 | . | . | . | . | . | . | / | / | /
Cc1ccc(C(C[N+](=O)[O-])n2nc(C)cc2C)cc1 (configuration not stated) | . | . | 80 | . | 53 | . | 36 | / | 73
N/C(=N\OC(=O)c1ccc(Cl)cc1Cl)c1ccccn1 | . | . | 76 | . | 41 | 72 | . | 75 | 70
Cc1cc(C)c(S(=O)(=O)c2ccccc2)c(OC(=O)c2c(F)cccc2F)n1 | . | . | . | . | . | . | / | / | /
O=C(NNc1c2ccccc2nc2ccccc12)C12CC3CC(CC(C3)C1)C2 | . | . | . | . | . | . | / | / | /
O=C(NC(=S)NC1CCCCC1)c1ccccc1[N+](=O)[O-] | . | . | 63 | . | 45 | . | . | / | 48
O=C1c2ccccc2C(Nc2ccc(Cl)cn2)N1Cc1ccccc1 (configuration not stated) | . | . | 56 | . | 44 | 42 | . | 46 | 54
CCN1CCCC1CNC(=O)c1cc(N)ccc1OC (configuration not stated) | . | / | . | . | . | . | / | / | /
Cc1ccc(C(=O)O/N=C(\N)c2ccccc2)c(Cl)c1 | . | / | 83 | . | 71 | 74 | 59 | 81 | 86
Cc1cc(C(=O)O/N=C(\N)c2ccc(C(C)(C)C)cc2)no1 | . | . | 69.6 | . | 46.9 | 60.9 | 58.0 | 45.3 | 78.0
Cc1cccc(N2CCN(c3nc4ccccc4n4cnnc34)CC2)c1C | . | . | 64 | . | 70 | 53 | . | 42 | 72
COc1ccc(C(=O)NC(=S)NCc2ccco2)cc1Br | . | . | 54 | . | 46 | . | 38 | / | 53
CCOC(=O)c1nn(-c2ccccc2C)c(=O)c2c(N)scc12 | . | . | . | . | . | . | / | / | /
O=C(/C=C/c1ccc(F)cc1)NC(=S)N1CCOCC1 | . | . | . | . | . | . | / | / | /
